Several values for one entry are separate records, joined by “and”; a condition that tells them apart may be missing. Identical values can stand only once. The campaign covered roughly 340,000 compounds. About 1,000 (0.29%) were called active. A selection follows. Measured potencies and affinities stand elsewhere. Values without a mark were called inactive. Cut-off read from the data, not from the text of the source: inconclusive = inhibition above about 27% without an active follow-up result; inactive = below that.
Test: NS1A inhibition, H1N1 influenza, cell based functional assay (AID 504329)
Conditions: percent inhibition, at 12.5 µM, active compounds read high

SMILES | inhibition
O=C(O)c1cccc(NC(=O)c2ccccc2NC(=O)c2ccco2)c1 | -7.51%
CN(C)/C=C(\C(=O)c1cccc(Cl)c1)c1nnnn1-c1ccccc1 | -1.13%
N=C(N)c1ccc(N)cc1 | 2.89%
Nc1ccc(C(=O)C(=O)c2ccc(N)cc2)cc1 | 1.62%
CCOC(=O)c1cc(CC)sc1NC(=O)CC1SC(N)=NC1=O (stereo unspecified) | -8.66%
Cc1ccc(S(=O)(=O)Cn2nnnc2C(CC(C)C)N2CCN(C3CCCC3)CC2)cc1 (stereo unspecified) | -5.05%
COc1ccc(C(=O)N/N=C(\Cc2ncc[nH]2)c2ccccc2)cc1 | 1.55%
COc1cc(C(=O)N/N=C(\Cc2ncc[nH]2)c2ccccc2)cc(OC)c1OC | -5.85%
CN(CC(=O)Nc1ccccc1Cl)C(=O)COC(=O)c1ccc(-c2ccc(O)cc2)cc1 | -4.29%
CCC(=O)Nc1ccc(C(=O)N/N=C/c2c(C)[nH]c3ccccc23)cc1 | 10.2%
CC(CNC(=O)c1cc(COc2c(F)cccc2F)on1)Oc1cccnc1 (stereo unspecified) | 5.51%
O=C(NNC(=S)NC(=O)c1cccnc1)c1ccc(Cl)cc1 | -8.92%
O=C(NNC(=O)c1cnccn1)c1ccc(Cl)cc1 | -1.07%
O=C(NNC(=S)NC(=O)c1cccnc1)c1ccc(F)cc1 | 3.02%
O=C(NNC(=S)NC(=O)c1ccc(F)cc1)c1ccncc1 | -6.57%
O=C(/C=C/c1ccccc1)NC(=S)NNC(=O)c1cccnc1 | 11.7%
COc1ccc(/C=C/C(=O)NC(=S)NNC(=O)c2cnccn2)cc1 | 22%
CSc1nsc(SCC(=O)N2CCCc3ccccc32)n1 | -4.75%
COc1ccc(NC(C)=O)c2nc(C)c(C)nc12 | 2.97%
CC1(C)OC(c2ccccc2)=C/C(=C/C=C2C(=O)NC(=O)NC2=O)O1 | 22.3%
CC1(C)OC(c2ccccc2)=C/C(=C/C=Nc2ccccc2)O1 | -14.7%
CCN(CC)C(=O)Oc1cc(=O)n2c3c(cccc13)CCC2 | 2.43%
Cc1cc(C(=O)Nc2ccc3c(c2)OCO3)no1 | 6.49%

SMILES | inhibition
O=C(COc1ccc(Cl)cc1Br)OCC(=O)c1ccc[nH]1 | -4.26%
COc1cc(C2SCC(=O)Nc3c2c(=O)[nH]n3C2CCCCCC2)cc(OC)c1OC (stereo unspecified) | 3.42%
N#Cc1ccccc1OCC(=O)Nc1ccccc1C(=O)NC1CC1 | -6.65%
Cc1cc(C)n(CC(=O)N/N=C/c2cccc([N+](=O)[O-])c2)n1 | 4.33%
COc1cc([N+](=O)[O-])cc(/C=N/NC(=O)Cn2nc(C)cc2C)c1O | -28.6%
Cc1cc(C)n(CC(=O)N/N=C/c2cc(Br)cc([N+](=O)[O-])c2O)n1 | 15.4%
COc1cc([N+](=O)[O-])cc(/C=N/NC(=O)Cn2nccc2C)c1O | 13.5%
CCOC(=O)c1c(C)[nH]c(C(=O)N/N=C\c2ccccc2O)c1C | 0.86%
O=C(Cn1nnc(-c2ccccc2)n1)N/N=C/c1cc([N+](=O)[O-])ccc1O | 0.1%
O=C(Cn1nc2ccccc2n1)N/N=C/c1cc(Cl)cc([N+](=O)[O-])c1O | 17.6%
CCOC(=O)c1c(C)[nH]c(C(=O)N/N=C\c2ccccc2Cl)c1C | 1.32%
COc1ccc(NC(=S)N(CCO)Cc2ccccc2)cc1 | 1.27%
CN(C(=O)c1cncc(Br)c1)C1C2CC3CC(C2)CC1C3 (stereo unspecified) | 0.5%
O=C(COC(=O)C1CCC1)Nc1cc(S(=O)(=O)N2CCCCC2)ccc1Cl | 3.86%
O=C(c1cc(C2CC2)nn1-c1ccccc1)N1CCN(c2ncc(C(F)(F)F)cc2Cl)CC1 | -6.87%
CCc1ccccc1NCC(=O)Nc1ccccc1C(=O)OC | -3.34%
Cc1c(C)c2ccc(OCC(=O)c3ccccc3)cc2oc1=O | -16.6%
CC(=O)Nc1ccc(S(=O)(=O)N2CCN(CCc3ccccc3)CC2)cc1 | 0.26%
Nc1ccccc1N=Cc1c(O)n(CCC2=CCCCC2)c(=O)[nH]c1=O | -8.66%
COC(CNC(=O)C1CCCN(S(=O)(=O)c2c(C)noc2/C=C/c2cccs2)C1)OC (stereo unspecified) | 9.65%
O=C(OCc1ccccc1)N1CCC2CC1c1cc(-c3ccccc3)ccc12 (stereo unspecified) | -8.29%
CCOc1cccc(CN2CCCC(CNC(=O)c3cccc(OC)c3OC)C2)c1 (stereo unspecified) | 0.84%
COc1ccc(CCNC(=O)COC(=O)c2cc(S(=O)(=O)N3CCCC3)ccc2O)cc1 | -7.2%

SMILES | inhibition
C=CCCN(C(C(=O)OC)C(C)C)S(=O)(=O)c1ccccc1Br (stereo unspecified) | -12.7%
Cc1ccc(NC(=O)CCC(=O)N/N=C/c2cc([N+](=O)[O-])ccc2O)cc1 | -7.13%
Nc1nnnn1CC(=O)N/N=C/c1cc([N+](=O)[O-])ccc1Cl | -6.51%
Cc1ccccc1NC(=O)CCC(=O)N/N=C/c1cc([N+](=O)[O-])ccc1O | 10.1%
Cc1ccc(C)c(NC(=O)CCC(=O)N/N=C/c2cc([N+](=O)[O-])ccc2O)c1 | 8.85%
O=C(N/N=C/c1cc([N+](=O)[O-])ccc1O)Nc1ccccc1 | -0.02%
COc1ccc(Br)cc1/C=N/NC(=O)Cn1nnnc1N | 0.27%
O=C(N/N=C/c1cc([N+](=O)[O-])ccc1O)C1CC1 | 4.39%
CN1CCN(CCC(=O)N/N=C/c2cc([N+](=O)[O-])ccc2OC(F)F)CC1 | -8.9%
Cc1cc(C)c2c(c1)-c1c(ssc1=S)C(C)(C)N2C(=O)CSc1nncn1C | 9.33%
O=c1[nH]c(=O)n(Cc2ccco2)c(O)c1/C=N/N1CCCCCC1 | 12.8%
CCN(CC(=O)Nc1c(F)cccc1F)C(=O)CSCc1c(C)noc1C | -12.8%
COCCn1c(C)cc(C(=O)COC(=O)CNC(=O)c2ccccc2)c1C | 4.38%
O=C(c1cccc(C(F)(F)F)c1)C1CCCN(C(=O)c2cc(C3CC3)[nH]n2)C1 (stereo unspecified) | -9.76%
CS(=O)(=O)Nc1ccc(C(=O)Nc2ccccc2C(=O)NCc2ccco2)cc1 | -1.06%
O=C(Cn1cncn1)N/N=C/c1cccc2ccccc12 | -2.86%
Nc1nnc(CC(=O)N/N=C/c2ccc([N+](=O)[O-])cc2)s1 | -6.47%
Cc1cc(C(=O)N/N=C/c2ccc([N+](=O)[O-])cc2)c2ccccc2n1 | 8.83%
O=C(N/N=C/c1cc([N+](=O)[O-])ccc1O)c1cc(-c2ccccc2)nc2ccccc12 | 15.9%
O=C(Cn1cncn1)N/N=C/c1ccccc1Cl | -0.24%
O=C(CSc1ccccn1)N/N=C/c1cc([N+](=O)[O-])ccc1O | 21.2%
O=C(CCC(=O)Nc1ccc(Br)cc1)N/N=C/c1cc([N+](=O)[O-])ccc1O | -1.12%
Nc1nnc(CC(=O)N/N=C/c2cc([N+](=O)[O-])cc(Br)c2O)s1 | 7.8%

SMILES | inhibition
CC(OC(=O)C12CC3CC(CC(O)(C3)C1)C2)C(N)=O (stereo unspecified) | -5.93%
Cc1cc(C)n(-c2ccc(C(=O)Nc3ccc(N4CCOCC4)cc3)cc2)n1 | -0.85%
CC(Oc1ccc(Cl)cc1Cl)c1nc(-c2ccc(NC(=O)c3ccncc3)cc2)no1 (stereo unspecified) | 6.94%
CCOC(=O)N1CCN(S(=O)(=O)c2ccc(C)c(C)c2C)CC1 | -2.44%
C=C[C@@H]1CN2CCC1C[C@@H]2[C@@H](O)c1ccnc2ccc(OC)cc12 (stereo partly specified) | -0.14% and 2.49%
CCCCOc1ccc(CCC(=O)N/N=C/c2ccco2)cc1 | -16.9%
O=c1c(-c2ccnn2-c2ccc(F)cc2)cnc2n1CCS2 | 11.8%
O=C(Nc1c2c(nn1-c1ccc(Cl)cc1)CS(=O)(=O)C2)C1CC1 | -8.81%
O=C(CSc1nnc(-c2ccc(Cl)cc2)n1-c1ccc(Cl)cc1)N/N=C/c1ccco1 | -4.44%
O=C1NCCCC1C(=O)N/N=C/c1ccccc1[N+](=O)[O-] (stereo unspecified) | 4.74%
O=C1NCCCC1C(=O)N/N=C/c1ccccc1O (stereo unspecified) | 1.62%
O=C(N/N=C/c1cc(Br)ccc1O)c1cccc(N2CCCC2=O)c1 | -7.38%
COc1ccc(N2CC(C(=O)Nc3ccc([N+](=O)[O-])cc3Br)CC2=O)cc1 (stereo unspecified) | -1%
O=C(N/N=C/c1ccc([N+](=O)[O-])cc1)c1cccc(N2CCCC2=O)c1 | -4.45%
COc1ccc(N2CC(C(=O)N/N=C/c3ccc([N+](=O)[O-])cc3)CC2=O)cc1 (stereo unspecified) | 3.03%
COc1ccc(Cl)cc1C(=O)NC1=NCCS1 | 3.24%
N#Cc1ccc(Oc2ncccn2)cc1 | -1.76%
CC(=O)Nc1ccc(S(=O)(=O)N(C)CC(=O)OCC(=O)c2cc(C)n(-c3ccc4c(c3)OCO4)c2C)cc1 | 4.97%
COc1cc(/C=C2\SC(=O)N(c3ccc(Cl)cc3)C2=O)cc([N+](=O)[O-])c1O | -5.87%
COc1cc(/C=C2\SC(=O)N(Cc3ccc(F)cc3)C2=O)cc([N+](=O)[O-])c1O | 26.1%
CCN(CC)c1ccc(C(=O)Nc2cccc(F)c2)cc1 | 0.06%
CCN(CC)c1ccc(NC(=O)c2ccc3c(c2)OCO3)cc1 | 21.3%

Reference: PubChem BioAssay AID504329 (Southern Research Specialized Biocontainment Screening …, 2011)
